The campaign covered roughly 350,000 compounds. About 31,000 (8.9%) were called active. About 15% were inconclusive and are not listed. Shown is part of a subset that was picked to be rich in actives. A number with no mark means an inactive call. The call rests on the fitted dose curve; in most records, active means well fitted inhibition curve with a large enough effect; inconclusive means small, poorly fitted or top-dose-only effect; inactive means no such curve, though single readings can be large or run the other way.
Molecular target: Histone-lysine N-methyltransferase EHMT2 (Homo sapiens) (UniProt Q96KQ7)
Sequence (Q96KQ7 913-1193 limits assumed): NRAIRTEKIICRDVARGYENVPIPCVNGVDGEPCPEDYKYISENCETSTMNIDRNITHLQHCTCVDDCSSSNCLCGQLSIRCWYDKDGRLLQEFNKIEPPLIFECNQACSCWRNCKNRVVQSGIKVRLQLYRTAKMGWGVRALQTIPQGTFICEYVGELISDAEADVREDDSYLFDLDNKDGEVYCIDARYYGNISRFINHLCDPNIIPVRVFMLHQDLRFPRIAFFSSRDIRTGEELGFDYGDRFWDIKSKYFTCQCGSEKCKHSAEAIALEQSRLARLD
Test: qHTS Assay for Inhibitors of Histone Lysine Methyltransferase G9a; further: nearly all actives have a fitted effect of over 75% in size
Conditions: G9a H3K9 monomethylation, AlphaScreen, 2 h; series mostly up to 59 µM; activity, negative = inhibition: at the top concentration
Summary of the method: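 Signal arises when biotinylated H3K9 peptide, once monomethylated, bridges streptavidin donor and antibody-captured acceptor beads. Enzyme at 20 nM was preincubated 15 min with test compounds; peptide 500 nM and SAM 20 uM then reacted for 2 h.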
On the % scale 0 is the no-effect control and ±100 the full control effect; potency means the concentration at half of the fitted maximal effect.

SMILES	activity, negative = inhibition	Potency
CCn1cc(C(=O)N2CCN(c3cc(C)ccc3C)CC2)c(=O)c2cc(S(=O)(=O)N(C)C3CCCCC3)ccc21	-33.5%	
CCCCn1c(SCC(=O)N2CCCC2=O)nc2cc(S(N)(=O)=O)ccc21	76.1% [at 2.33 µM]	
Cc1ccc(C)c(N2CCN(S(=O)(=O)c3ccc4c(c3)C(C(C)C)C(=O)N4)CC2)c1 (configuration not stated)	-26.4%	
NS(=O)(=O)c1ccc2nc(NC(=O)COc3ccccc3)sc2c1	3%	
COc1cccc(NS(=O)(=O)c2ccc(-c3coc(C)n3)cc2)c1	6.33%	
COc1ccc(S(=O)(=O)N2CCCC(C(=O)N3CCN(C)CC3)C2)cc1C (configuration not stated)	3.75%	
COCCn1cnnc1SCC(=O)Nc1cccc(S(=O)(=O)N2CCCCC2)c1	-9.19% [at 12.7 µM]	
Cc1cccc(-n2cnc(C(=O)Nc3cccnc3)c2)n1	-4.43% [at 102 µM]	
Cc1c(Cl)cccc1NC(=O)C(=O)NCCc1csc2nc(-c3ccccc3F)nn12	1.79%	
O=C(Nc1ccc(N2CCN(C(=O)c3ccccc3)CC2)c(Cl)c1)c1cccnc1	-6.61%	
Cc1ccc(S(=O)(=O)c2ccc(Oc3ccccc3)cc2)cc1	65.5%	
Cc1ccc(CCNC(=O)c2ccc3c(c2)nc2n3CCC(C)C2)cc1 (configuration not stated)	7.37%	
CCN(CCO)C(=S)Nc1cc(C(=O)OC)ccc1C(=O)OC	-9.82% [at 102 µM]	
NC(=O)C[C@@H]1NC(=O)CNC(=O)c2cc([N+](=O)[O-])cc(I)c2NCCC(C(N)=O)NC1=O (some centres not stated)		11.2 µM (active)
S=C(NN=C1CCN(Cc2ccccc2)CC1)NC1CCCCC1		50.1 µM (active)
CN(C(=O)CSc1nc2ccc(NC(=O)COc3ccccc3)cc2s1)c1ccccc1	-35%	
Cc1ccc(S(=O)(=O)N2CCN(C(=O)N3CCOCC3)CC2)c(C)c1	11.4% [at 102 µM]	
O=C(COc1ccccc1)OCc1cc(=O)n2nc(-c3cccs3)sc2n1	15.1%	
CC(=O)c1cccc(NC(=O)C2COc3ccccc3O2)c1 (configuration not stated)	19.1% [at 102 µM]	
Cc1ccc(C)c(S(=O)(=O)N2CCN(CC(=O)Nc3ccc([N+](=O)[O-])cc3)CC2)c1	-2.86%	
CC(=O)c1ccc(NC(=O)C2CCN(S(=O)(=O)c3c(C)noc3/C=C/c3ccc(C)cc3)CC2)cc1	6.83%	
CCCN1C2CCCC1CC(NC(=O)NC13CC4CC(CC(C4)C1)C3)C2 (configuration not stated)	-2.35% [at 0.501 µM]	
CC1CCCC(NC(=O)c2cc(S(=O)(=O)N3CCCCC3)ccc2Cl)C1C (configuration not stated)	12.6% [at 12.7 µM]	
CC(C)c1ccc(Cn2c(COc3ccccc3)nc3ccccc32)cc1	27.2%	
S=c1[nH]c2ccccc2c2ccccc12		8.91 µM (active)
O=C(CN1CCSCC1)N/N=C/c1ccc(Cl)cc1		11.2 µM (active)
O=C(COC(=O)c1cc(=O)[nH]c2ccccc12)NCc1cccc(Cl)c1	1.96% [at 12.7 µM]	

From PubChem BioAssay AID504332 (National Center for Advancing Translational Sciences (NCATS), 2011)
